From ChEMBL document CHEMBL4513216, “Probing the Open Global Health Chemical Diversity Library for Multistage-Active Starting Points for Next-Generation Antimalarials” (ACS Infect Dis, 2020)
The campaign covered roughly 69,000 compounds. About 8,600 (12%) showed an effect of 50% or more. Only a selection was taken, and strong results are over-represented in it overall.

The compounds below were run on Plasmodium berghei (assay: Screen against P. berghei liver stage (PbLuc), transformed with Luciferase, at 10uM). Settings: tested at 10 uM.
Type: functional, HepG2

Row | SMILES | INHIBITION
1 | COc1ccnc(CN2CCC(O)(c3ccc(C)cn3)CC2)c1OC | -23.4%
2 | CNC(=O)C1CN(c2cc(C)ncn2)CCN1Cc1ccccc1 (stereo unspecified) | -42%
3 | CCC(CO)N(CC=C(C)C)Cc1ccsc1 (stereo unspecified) | 55%
4 | O=C(NCCCn1cccn1)N1CCCC1c1cccs1 (stereo unspecified) | 25.2%
5 | CN(Cc1nccn1CC(F)(F)F)C(=O)c1ccc(F)c(F)c1 | -17.4%
6 | COc1ccccc1C(O)CNc1nccc(-c2ccc(C)nc2C)n1 (stereo unspecified) | 0.868%
7 | COCc1nc2cc(NCc3nc(C)cs3)ccc2o1 | -17.6%
8 | C=Cn1ncc(CN2C[C@@H]3CCCN3C[C@H]2Cc2ccccc2)c1C | 51.5%
9 | Cc1n[nH]c(C)c1CCNC(=O)C1CCCN(Cc2ccco2)C1 (stereo unspecified) | -4.96%
10 | CN(C)CCN1CCO[C@H]2CCN(C(=O)c3cccs3)CC[C@@H]21 | 54.1%
11 | CS(=O)(=O)c1ccc(NC(=O)N2C[C@H](O)[C@@H](N3CCOCC3)C2)cc1 | 67.5%
12 | COCCN1CCC2(CC1)COc1ccccc1S(=O)(=O)N(C)C2 | -4.32%
13 | Cc1cccc(CN2CCC(c3nnsc3S(C)(=O)=O)CC2)c1 | 18.9%
14 | Cc1cc(C)n(CC2CN(Cc3nc4ccccc4s3)CCO2)n1 (stereo unspecified) | 79.9%
15 | Cc1cc(CN2C[C@@H]3CC[C@H]2CN(Cc2[nH]cnc2C)C3)on1 | 62.1%
16 | Cc1cc(C(F)(F)F)nn1CC(C)C(=O)Nc1ccccn1 (stereo unspecified) | -22.2%
17 | COCCOc1ccc(NC(=O)C2CC(=O)N(C3CC3)C2)cn1 (stereo unspecified) | 4.71%
18 | CN(C)c1nccc(C2CCCCN2Cc2cnn3cccnc23)n1 (stereo unspecified) | -29.9%
19 | c1nc2c(c(N3CCCC(Cn4cncn4)C3)n1)CCC2 (stereo unspecified) | 29.2%
20 | CCCc1cc(C(=O)N2C[C@H](O)[C@@H](N3CCCC3)C2)ccn1 | 55.2%
21 | CN(C)c1ccc(CC2CCN(c3cnccn3)C2)nn1 (stereo unspecified) | 0.696%
22 | COc1c(C(=O)NC(C)CC(=O)c2cccs2)c(C)nn1C (stereo unspecified) | 36.7%
23 | CC(C)N(Cc1ccc(C#N)cc1)Cc1nnsc1Cl | 22.4%

Row | SMILES | INHIBITION
24 | CCc1[nH]c2c(CNc3nccc(N)n3)cc(F)cc2c1C | 55.4%
25 | CCc1ccc(NC(=O)N2C[C@@H]3C[C@H](C(=O)NC(C)C)[C@H](C2)O3)cc1 | -31.1%
26 | CN(C)S(=O)(=O)c1ccc(=O)n(CC2CCCO2)c1 (stereo unspecified) | -28.9%
27 | Cc1nnsc1C(=O)N1CC(c2nc3ccccc3[nH]2)C1 | 49.4%
28 | Cc1ncc(CNC(=O)NC2CCN(C3CCCC3)CC2)s1 | -53.6%
29 | C[C@]1(O)CN(Cc2cscn2)CC[C@@H]1Oc1cccc(F)c1 | 38.2%
30 | N#Cc1cccc(Oc2ccc(CN3CCCC3)cc2Cl)n1 | 55%
31 | Cc1cc(C(=O)N2CCCC(n3cncn3)C2)no1 (stereo unspecified) | 11.235%
32 | COCCS(=O)(=O)NC(C)c1ccccc1Br (stereo unspecified) | 4.34%
33 | NC(=O)c1cccc(OCC(=O)N2CCCC(n3ccnc3)C2)c1 (stereo unspecified) | 36.1%
34 | COCCOCC(=O)N(Cc1cccc(C)c1)C(C)C | 5.94%
35 | CCCNc1cc(C(=O)N2CCOCC2)nc(C)n1 | 34.6%
36 | CC(=O)N1CCN(Cc2nnc(C(C)(C)C)o2)CC1 | -33.2%
37 | NS(=O)(=O)CCN(CCc1cccc(F)c1)C1CCCC1 | 36.3%
38 | CC(NC(=O)N1CCC[C@H]1CO)c1noc(-c2ccccc2)n1 (stereo partly specified) | 8.38%
39 | c1ccc2oc(N3CCn4c(nnc4C4CC4)C3)nc2c1 | 68.4%
40 | Cc1ccn(-c2ccc(NCc3cccnc3N3CCCCC3)nn2)n1 | 34.4%
41 | CCCc1cc(N2CCCC2Cn2nc(C)nc2C)n2ncnc2n1 (stereo unspecified) | 53.4%
42 | CNC(=O)C1CN(C(=O)Cc2ccc(OC)cc2)Cc2cn(C)nc21 (stereo unspecified) | -6.51%
43 | CC(C)Nc1ncnc2c1CCN(C(=O)Cc1cccs1)CC2 | 21.8%
44 | CN(C)CCOCc1nnc2n1CCN(Cc1cccs1)CC2 | -35%
45 | CN1CCOC(C(=O)Nc2ccc3c(c2)nc(C(C)(C)C)n3C)C1 (stereo unspecified) | 93.9%
46 | CS(=O)(=O)C1CCN(S(=O)(=O)c2ccc(F)c(F)c2)C1 (stereo unspecified) | 21.2%

Row | SMILES | INHIBITION
47 | CC(C)c1nc(CN2CCOC(Cn3cccn3)C2)no1 (stereo unspecified) | -38.7%
48 | CCS(=O)(=O)N1C[C@@H](OCc2cccnc2)[C@H]2OCCC[C@H]21 | 44.9%
49 | COc1cccc(CN2CCCC3(CCN(C(=O)N4CCCC4)C3)C2)c1 (stereo unspecified) | 8.74%
50 | Cc1nc(C(=O)NC2CCN(CCOc3ccc(Br)cc3)CC2)cs1 | 85.4%
51 | O=C(Cc1ccc(Cl)s1)Nc1ccc2c(c1)C(=O)NC2=O | -97.9%
52 | Cc1cccc(NC(=O)c2nn(C3CCS(=O)(=O)C3)c3c2CCCC3)n1 (stereo unspecified) | 30.8%
53 | CCn1nc(C)c2nn(CC(=O)NC3CCSCC3)cc21 | 25.4%
54 | Cc1nc2cc(F)cc(C(=O)N3CCN(CCO)CC3)c2nc1C | -24%
55 | O=S1(=O)CCC(S(=O)(=O)c2cccc(S(=O)(=O)N3CCOCC3)c2)C1 (stereo unspecified) | 58.9%
56 | CCOc1ccccc1C(CC(=O)Nc1ccccn1)NC(C)=O (stereo unspecified) | -10.45%
57 | OCCN(Cc1ccno1)Cc1cc(Br)ccc1F | 25.3%
58 | CCN(CC)S(=O)(=O)N1CCCC1CC(=O)c1cccs1 (stereo unspecified) | -2.74%
59 | CCOC(=O)N1CCCn2nc(C(=O)NCCN(C)C)cc2C1 | -10.2%
60 | Nc1nccnc1C1CN(Cc2ccc(OCC(=O)O)cc2)CCO1 (stereo unspecified) | -22.5%
61 | CCC[C@H]1CN(c2cncc(C(=O)N(C)C)n2)C[C@@H]1N(C)C | 33.7%
62 | NC(c1ccc(Cl)cc1)c1cccs1 (stereo unspecified) | 22.5%
63 | COCCN1CCC(CNc2nccc(-c3cnn(C)c3)n2)CC1 | 13.3%
64 | CCOc1ccc(Cl)cc1CCNC(=O)c1ccc(=O)n(C)c1 | -10.8%
65 | CC(C)(C)NC(=O)[C@@H]1CNC[C@]12Cc1ccccc1C(=O)N2 | 24.2%
66 | Cc1noc2nc(C3CCCN(Cc4ccncc4)C3)cc(C(F)F)c12 (stereo unspecified) | 34%
67 | CCNc1ncc(CN2C[C@H](C3CC3)[C@@H](N)C2)cn1 | 23.9%
68 | Cc1ccc(-c2nc(CNCC3CN(C)CCO3)co2)c(C)c1 (stereo unspecified) | 7.12%
69 | Cc1ncsc1C(=O)N1CCC(O)(CN2CCc3ccccc3C2)C1 (stereo unspecified) | 45.6%

Row | SMILES | INHIBITION
70 | CN(Cc1cc[nH]n1)C(=O)c1cccc(CCC(C)(C)O)c1 | 34.1%
71 | Cc1ccc(C(=O)N2C[C@@H]3CCCO[C@@H]3[C@H](N(C)Cc3ccco3)C2)o1 | -7.59%
72 | CCN(CC1COc2ccccc2O1)C(=O)CCn1cncn1 (stereo unspecified) | -4.4%
73 | CN1CCCc2cc(CNC(=O)c3ccc(-n4cnnc4)cc3)ccc21 | 37.4%
74 | CC(=O)N1CCCC2(CN(Cc3ccncc3)CCO2)C1 (stereo unspecified) | -7.59%
75 | O=c1c2cccc(Cl)c2ncn1C1CCNC1 (stereo unspecified) | 56.3%
76 | Cc1cnn(CC2CCCN2C(=O)CCc2ccc3c(c2)OCO3)c1 (stereo unspecified) | 9.64%
77 | CC(Cn1ccnc1)NCc1csc2c1CCCC2 (stereo unspecified) | 31.4%
78 | O=C1NCCCc2[nH]c(Cc3cccc(Cl)c3)nc21 | 32%
79 | COCCNc1ncc(-c2cccc(F)c2)c(-c2nccn2C)n1 | 25.8%
80 | O=C(Nc1cc(F)ccc1OCC1CCCO1)c1ccccn1 (stereo unspecified) | -25.9%
81 | c1cnn(C2CN(c3nc(-c4ccncc4)nc4c3CCC4)C2)c1 | 53.6%
82 | O=C(CCc1ccccc1F)N1CCCC(OCc2cccnc2)C1 (stereo unspecified) | 48.8%
83 | Cn1ncc(C2CC(=O)NCc3nc4ccccn4c32)c1C1CC1 (stereo unspecified) | 17.6%
84 | O=C(CCc1cccnc1)N1CCCCC1c1ccn2ccnc2n1 (stereo unspecified) | 45.6%
85 | Cc1ccc(C(=O)NS(C)(=O)=O)cc1S(C)(=O)=O | 1.79%
86 | CN(Cc1cc(C(C)(C)C)n[nH]1)C(=O)c1cn2ccsc2n1 | -11.5%
87 | c1cnc(N2CCCC(c3cc4cccnc4[nH]3)C2)nc1 (stereo unspecified) | 72.5%
88 | NCc1ccnc(Oc2ccc(F)cc2)c1 | 82.9%
89 | CN(C)S(=O)(=O)c1ccc(CSCC(=O)NC(C)(C)C)o1 | 17.9%
90 | CC(=O)N1CCCN(C(=O)NCc2ccc(Cl)s2)CC1 | 25.6%
91 | COc1ccc2c(c1)C(C(=O)N(C)CCCc1nccn1C)CC(=O)N2 (stereo unspecified) | 23%
